The record followed here is PubChem BioAssay AID2284359 (EPA ToxCast).

Each structure is given as a SMILES string. Results filed as inconclusive are left out. Active and inactive are the calls of the source. Rule for the calls: active = hit-call score of the fitted dose curve at least 0.9, where 1 is the maximum; inconclusive = response in the unintended direction; inactive = score below 0.9.

A short description of this assay: ATG_M_06_EcoTox2: Attagene TRANS-FACTORIAL EcoTox-2 HepG2 Assay for M06 Transcription Factor (Internal Marker). As to the method:
ATG_EcoTox2 is a cell-based, multiplexed assay created by modifying the existing Attagene TRANS-FACTORIAL system to include a panel of nuclear receptors from some or all the following species: human (Homo sapiens), african clawed frog (Xenopus laevis), rainbow trout (Oncorhynchus mykiss), japanese medaka (Oryzias latipes), and zebrafish (Danio rerio). The ECOTOX2-FACTORIAL format uses HepG2, a human liver cell line, with measurements taken at 24 hours after chemical dosing in a 24-well plate. ATG_M_06_EcoTox2 is one of 29 assay components calculated in the ATG_EcoTox2 assay. It is designed to make measurements of mRNA induction, a form of inducible reporter, as detected with fluorescence intensity signals by Reverse transcription polymerase chain reaction (RT-PCR) and Capillary electrophoresis technology.The assay endpoint ATG_M_06_EcoTox2 was analyzed in the positive analysis fitting direction relative to DMSO as the negative control and baseline of activity. Using a type of inducible reporter, measures of mRNA for gain-of-signal activity can be used to understand the background control at the transcription factor-level as they relate to the gene. Furthermore, this assay endpoint can be referred to as a secondary readout, because this assay has produced multiple assay endpoints where this one serves a background control function. To generalize the intended target to other relatable targets, this assay endpoint is annotated to the background measurement intended target family, where the subfamily is internal marker.
Human liver HepG2 cells are transiently transfected with multiple reporter transcription units (MRTUs) in 6-well plates using FuGene 6 reagent (Roche; 3 ml FuGene/1 mg DNA). The MRTU constructs are regulated by a cis-regulating element (promoter). Each RTU expresses a GAL4-UAS that regulates the transcription of a nearby target reporter gene sequence. A major difference between the CIS and TRANS system is that in CIS activities of endogenous TFs are measured, whereas the TRANS assay evaluates changes in activities of exogenous, chimeric NR-Gal4 proteins. […] At the end of 24 hour incubation, total RNA was isolated using TriZol reagent (Invitrogen). The isolated RNA is then reverse-transcribed using oligo(dT) primer and Mo-MLV reverse transcriptase (Invitrogen) with DNAse I (Ambion) treatment for 30 min. The one-tenth of the produced cDNA was amplified by PCR using Taq DNA polymerase (Invitrogen) and two reporter sequence-specific primers. […] The fragments were purified using Qiaquick PCR columns (Qiagen), analyzed on an ABI 3130xL genetic analyzer (Applied Biosystems) with peak positions identified by using a set of X-rhodamine (ROX)-labeled MapMarker1000 molecular weight standards (BioVentures). […]
For `O=C(O)C(F)(F)C(F)(F)C(F)(F)C(F)(F)C(F)(F)C(F)(F)C(F)(F)F`, the result was inactive. Next, `CCCCOCN(C(=O)CCl)c1c(CC)cccc1CC`: “inactive”; `O=P(Oc1ccccc1)(Oc1ccccc1)Oc1ccccc1`: “inactive”. To `O=S(=O)(O)C(F)(F)C(F)(F)C(F)(F)C(F)(F)C(F)(F)C(F)(F)F` belongs “inactive”.
